Bioassay records (PubChem BioAssay)
PLK1 PBD block – qHTS for Inhibitors of PLK1-PDB (polo-like kinase 1 - polo-box domain): Primary Screen; Plk1 PBD binding of FITC phosphopeptide, fluorescence polarization; Potency, µM, most hits filed as inhibitors; Serine/threonine-protein kinase PLK1 (Homo sapiens), P53350; actives 2.8% (n = 360,000); note: series mostly up to about 57 µM; nearly all actives have a fitted effect of over 65% in size
GCN5L2 inh – qHTS Assay for Inhibitors of GCN5L2 | Histone acetyltransferase KAT2A (Homo sapiens), Q92830 | GCN5L2 HAT assay, ThioGlo1 CoA-SH fluorescence | Potency, µM (top dose mostly 58.9 µM), hits mostly inhibitors | actives 0.21% (n = 390,000) | AID 504327, 2011
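Preincubate 20nM GCN5L2 with compound 15 min, RT → add 50uM ThioGlo1 + 75uM H3(1-25) + 70uM acetyl-CoA → read fluorescence 0 and 20 min. Primary qHTS; fluorescent artifacts likely.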
BAZ2B inh – qHTS Assay for Inhibitors of BAZ2B; Bromodomain adjacent to zinc finger domain protein 2B (Homo sapiens), Q9UIF8; AlphaScreen BAZ2B-H3K14Ac peptide displacement; Potency, µM (doses to about 114 µM), hits mostly inhibitors; actives 4.4% (n = 360,000); note: nearly all actives have a fitted effect of over 60% in size
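AlphaScreen displacement: compounds (up to 110uM) incubated 30 min at room temperature with a preformed 50 nM BAZ2B/50 nM biotinylated H3K14Ac peptide complex in PBS pH 7.4 with Tween-20. Donor and acceptor beads at 10 ug/mL final added, 20 min light-protected before reading.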
PI5P4Ka inh – qHTS for Inhibitors of phosphatidylinositol 5-phosphate 4-kinase (PI5P4K); PI5P4Kalpha enzyme, ADP-Glo luminescence, 60 min; stronger effect = lower value; max response, %; actives 1.2% (n = 330,000); AID 652105, 2013; active = max response of -50% or lower; inconclusive = between -30% and -50%; inactive = -30% or higher; note: value at the top dose of about 77 µM
Target sequence (P48426 whole entry, looked up): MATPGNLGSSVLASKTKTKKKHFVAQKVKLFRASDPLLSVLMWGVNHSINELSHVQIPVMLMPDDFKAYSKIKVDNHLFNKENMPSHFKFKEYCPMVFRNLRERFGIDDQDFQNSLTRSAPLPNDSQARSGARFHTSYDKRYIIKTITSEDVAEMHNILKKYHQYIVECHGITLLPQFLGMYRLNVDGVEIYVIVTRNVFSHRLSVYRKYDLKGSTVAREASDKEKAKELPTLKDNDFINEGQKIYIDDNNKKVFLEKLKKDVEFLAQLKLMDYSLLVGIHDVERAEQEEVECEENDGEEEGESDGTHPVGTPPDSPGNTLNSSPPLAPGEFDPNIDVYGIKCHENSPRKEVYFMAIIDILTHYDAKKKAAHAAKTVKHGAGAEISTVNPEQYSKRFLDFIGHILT
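Enzyme plus substrate dispensed, test compounds pinned in, then ATP (5 microM final) added. After 60 min at RT, ADP-Glo reagent 1 for 45 min and reagent 2 for 30 min preceded luminescence imaging.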
HP1b binding inh – HTS for Inhibitors of HP1-beta Chromodomain Interactions with Methylated Histone Tails | AlphaScreen HP1-beta / biotin-H3K9me3 peptide binding | Potency, µM (doses to about 114 µM), actives largely listed as inhibitors | actives 0.56% (n = 390,000) | AID 540317, 2011; note: nearly all actives have a fitted effect of over 70% in size
Target sequence (P83916 whole entry, looked up): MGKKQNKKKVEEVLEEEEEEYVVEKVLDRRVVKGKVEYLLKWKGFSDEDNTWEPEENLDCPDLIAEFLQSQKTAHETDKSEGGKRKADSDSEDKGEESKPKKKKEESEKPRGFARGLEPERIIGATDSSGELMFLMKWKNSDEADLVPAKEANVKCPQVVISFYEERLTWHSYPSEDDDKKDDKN
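AlphaScreen: HP1-beta (50 nM) preformed 30 min with biotin-H3(1-18)K9me3 peptide (50 nM) in PBS pH 7.4, 0.01% Tween-20. Compound added for 30 min at RT, then streptavidin donor/nickel chelate acceptor beads (10 ug/mL) for 30 min.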
JMJD2A Tudor – qHTS Assay for Inhibitors of JMJD2A-Tudor Domain. actives 4.4% (n = 390,000). AlphaScreen JMJD2A-Tudor / H3K4me3 peptide binding. Potency, µM (highest dose often 114 µM), most hits filed as inhibitors. Lysine-specific demethylase 4A (Homo sapiens), O75164; note: nearly all actives have a fitted effect of over 50% in size
Each line names hits and unclear results; the compound was inactive in the other large screens; ! = not confirmed by another sample. The list is not random: actives were taken first. Their share in the collection is about 7%. Unless noted, calls come from the whole dose curve; as a rule, active = well fitted curve in the direction sought with a large enough effect; inconclusive = small, poorly fitted or top-dose-only effect, or another doubt; inactive = no such curve, though single readings can be large; an effect the other way counts as inactive or inconclusive.

O=c1c2c3c(sc2n(CCN2CCOCC2)c(=O)n1Cc1ccco1)CCCCC3	JMJD2A Tudor 89.1µM
Cc1ccc(Cn2c(O)c(N=NC(=S)Nc3ccccc3F)c3ccccc32)cc1	BAZ2B inh 40µM, JMJD2A Tudor inconclusive
CC(C)Oc1ccc(C(=O)O)c(C(=O)O)c1	JMJD2A Tudor 79µM (no result: PI5P4Ka inh)
COc1ccccc1/C=C/C=N/n1c(-c2ccc(Cl)cc2)n[nH]c1=S	PLK1 PBD block 12µM, BAZ2B inh inconclusive, HP1b binding inh inconclusive, JMJD2A Tudor 89µM
C/C(=N\NC(=O)c1cccc(N/N=C(\C)c2cc(O)ccc2O)c1)c1cc(O)ccc1O	BAZ2B inh 11.2µM, HP1b binding inh inconclusive, JMJD2A Tudor 12.6µM
CCCC(=O)c1cc(F)c(N2CCOCC2)cc1C	PLK1 PBD block 23.8µM (no result: PI5P4Ka inh)
COc1ccc(C(=O)NCCc2ccccn2)cc1S(=O)(=O)Nc1ccc(Br)cc1	none
CCC(C(=O)OC)(C(=O)OC)c1ccc([N+](=O)[O-])cc1	none
Cc1ccc(C)c(N2N=C(C(=O)OCc3nnc(-c4ccccc4Br)o3)CCC2=O)c1	none (no result: GCN5L2 inh, BAZ2B inh, HP1b binding inh, JMJD2A Tudor)
COc1ccc(C(=O)Nc2nnc(C3=COCCO3)o2)cc1OC	BAZ2B inh 15.8µM, JMJD2A Tudor 50.1µM
CCOC(=O)C1=C(C)N(CCCC(=O)O)C(=O)NC1c1ccccc1OS(=O)(=O)c1ccccc1[N+](=O)[O-] (centres undefined)	PI5P4Ka inh -76 (no result: GCN5L2 inh, BAZ2B inh)
NS(=O)(=O)c1ccc(CCNC(=O)c2ccc(Cl)c(S(=O)(=O)NCc3ccco3)c2)cc1	none (no result: BAZ2B inh)
CC1(c2ccco2)NC(=O)NC1=O (centres undefined)	PLK1 PBD block 23.8µM
CCOC(=O)N1CCN(C(=O)C2CCN(C(=O)c3ccccc3C)CC2)CC1	PLK1 PBD block 3.4µM, PI5P4Ka inh -79, HP1b binding inh 7.9µM, JMJD2A Tudor 7.1µM (no result: GCN5L2 inh, BAZ2B inh)
Cc1ccc(F)c(S(=O)(=O)NC(=O)C2(C)CCN2C(=O)COc2ccc(Cl)cc2)c1 (centres undefined)	none (no result: GCN5L2 inh, BAZ2B inh, HP1b binding inh, JMJD2A Tudor)
COc1ccc(N2CCN(CC(=O)Nc3ccccc3SC)CC2)cc1	BAZ2B inh 50µM, HP1b binding inh inconclusive, JMJD2A Tudor inconclusive
CCc1cccc(OCCOCCN2CCCC2)c1	BAZ2B inh 79µM, HP1b binding inh inconclusive, JMJD2A Tudor 10µM
Cc1ccc(/C=C(\C#N)C(=O)NCC2CCCO2)o1 (centres undefined)	none
O=S(=O)(Nc1ccc(N=Nc2ccc(O)c3ccccc23)cc1)c1ccccc1	BAZ2B inh 39.8µM, HP1b binding inh 39.8µM, JMJD2A Tudor 25.1µM
NS(=O)(=O)c1ccc(NC(=S)NCCc2ccccc2)cc1	PLK1 PBD block 6.7µM
O=C(Cc1ccccc1)NC(CSSCC(NC(=O)Cc1ccccc1)C(=O)O)C(=O)O (centres undefined)	none (no result: GCN5L2 inh, BAZ2B inh)
C=CCn1cccc(C(=O)Nc2ccc(OC)c(OC)c2)c1=O	none
O=C(Cn1nc(-c2ccccc2)nc(Cc2ccccc2)c1=O)Nc1ccccc1	none (no result: PLK1 PBD block, PI5P4Ka inh)
CC1CCN(S(=O)(=O)c2ccc(NC(=O)C3CSC4(C)CCC(=O)N34)cc2)CC1 (centres undefined)	BAZ2B inh inconclusive, JMJD2A Tudor 79µM
COc1ccccc1OCC(=O)Nc1ccc2c(c1)n(C)c(=O)n2C	BAZ2B inh 56µM
CC(C)N(C(=O)COC(=O)CNS(=O)(=O)c1ccccc1F)c1ccccc1	none (no result: BAZ2B inh)
CC(=O)c1ccc(NC(=O)CSc2nc(-c3ccc(C)cc3)nc3c2c(=O)n(C)c(=O)n3C)cc1	none (no result: PLK1 PBD block, PI5P4Ka inh)
C=CCNC(=S)Nc1sc2c(c1C(N)=O)CCCC2	PLK1 PBD block 13µM, PI5P4Ka inh inconclusive, HP1b binding inh inconclusive
CCCS(=O)(=O)NC(=O)C1(C)CCN(C(=O)c2cc(OC)c(OC)c(OC)c2)C1 (centres undefined)	none (no result: GCN5L2 inh, BAZ2B inh, HP1b binding inh, JMJD2A Tudor)
CCOc1ccc(C2=NC(c3cccs3)=Nc3ccc(C(C)C)cc3N2)cc1	BAZ2B inh 22µM, JMJD2A Tudor 20µM (no result: PLK1 PBD block, PI5P4Ka inh)
COc1ccccc1NC(c1cccnc1)c1ccc2cccnc2c1O (centres undefined)	PLK1 PBD block 2.99µM, BAZ2B inh 14.1µM, PI5P4Ka inh inconclusive, HP1b binding inh inconclusive, JMJD2A Tudor 22.4µM
CCOc1cc(CNCc2ccccc2)ccc1OCc1ccc(Cl)cc1	GCN5L2 inh inconclusive
O=C(c1ccccc1)c1ccccc1NC(=O)C1CCCN1Cc1ccccc1 (centres undefined)	none
CCOC(=O)c1ccc(NC(=O)c2c(NCc3cc(OC)c(OC)cc3OC)sc3c2CCCC3)cc1	BAZ2B inh 25.1µM, HP1b binding inh inconclusive, JMJD2A Tudor 25.1µM (no result: PLK1 PBD block, PI5P4Ka inh)
Cc1ccsc1C=Nc1ccc(O)cc1	PLK1 PBD block inconclusive, BAZ2B inh 39.8µM, PI5P4Ka inh -51.0, HP1b binding inh inconclusive, JMJD2A Tudor 79.4µM
O=C1C2C3C=CC(C3)C2C(=O)N1Cc1ccccc1 (centres undefined)	none (no result: PI5P4Ka inh)
COc1cc(C2/C(=C(/O)c3ccc(F)cc3)C(=O)C(=O)N2CCCC(=O)O)ccc1O (centres undefined)	BAZ2B inh 56.2µM, JMJD2A Tudor inconclusive (no result: PI5P4Ka inh)
O=C(Cn1cnc2c(OCc3ccccc3)ncnc21)NCc1ccccc1	PLK1 PBD block 24µM, JMJD2A Tudor inconclusive (no result: BAZ2B inh)
CCOC(=O)Cc1ccc(NC(=O)N2CCOc3ccc(C)cc32)cc1	none (no result: PLK1 PBD block, PI5P4Ka inh)
NC(=O)c1cc(S(=O)(=O)NCC2CCC(C(=O)Nc3ccc(Cl)cc3)CC2)cs1 (centres undefined)	none (no result: PLK1 PBD block, PI5P4Ka inh)
CC1CCCCN1Cc1c(O)ccc2c(=O)c(-c3ccc(Br)cc3)coc12 (centres undefined)	none
NC(=O)COc1c(-c2ccc(Br)o2)oc2ccccc2c1=O	BAZ2B inh inconclusive
N[C@@H](Cc1ccccc1)C(=O)N1CCC(C(=O)N[C@@H](CCC(=O)O)C(=O)O)CC1	JMJD2A Tudor 17.8µM
Cc1c(NC(=O)c2cc(-c3ccc(O)cc3)on2)c(=O)n(-c2ccccc2)n1C	none
CCn1cc(C(=O)O)c(=O)c2cnc(N3CCN(C(=S)NC(=O)c4ccc(Cl)cc4)CC3)nc21	none
N#CCCC(CCC#N)(CCC#N)c1cc[n+](CCc2ccccn2)cc1	none
CSCCC(C(=O)NC(C)(C)C)n1c(-c2ccc3c(c2)OCO3)nc2ccccc21 (centres undefined)	none (no result: GCN5L2 inh, BAZ2B inh, HP1b binding inh, JMJD2A Tudor)
O=C(Cn1cc(COc2ccccc2C(F)(F)F)nn1)c1ccc(O)cc1	PLK1 PBD block 21µM, JMJD2A Tudor 45µM (no result: GCN5L2 inh, BAZ2B inh)
C#CCOCCOCCOCCNc1nc(N2CCN(C(=O)[C@H](Cc3ccc(O)cc3)n3cc([C@@H](N)C(C)CC)nn3)CC2)nc(N2CCN(C(=O)[C@H](Cc3cc4ccccc4[nH]3)n3cc([C@@H](N)Cc4ccc(O)cc4)nn3)CC2)n1 (some centres undefined)	BAZ2B inh 31.6µM (no result: PLK1 PBD block, PI5P4Ka inh, HP1b binding inh, JMJD2A Tudor)
